KB-3-1 tox – qHTS assay for MDR1-selective chemotherapeutics: Primary screen using the parental adenocarcinoma cell KB-3-1; KB-3-1 viability, CellTiter-Glo ATP luminescence, 72 h; Potency, µM (highest dose often 46.1 µM), most hits filed as cytotoxic; actives 1.4% (n = 400,000); also: % is scaled to controls: 0 for no effect and ±100 for the full control effect; nearly all actives have a fitted effect of over 60% in size
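Viability of parental KB-3-1 cells, measured by CellTiter-Glo luminescence, followed a 72 h incubation at 37 °C with pinned compounds in phenol-red-free DMEM containing 10% FBS.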
HT1080 IDH1KD tx – qHTS for induction of synthetic lethality in tumor cells producing 2HG: qHTS for the HT-1080-IDH1KD cell line | actives 2% (n = 360,000) | AID 686971, 2013 | HT-1080 IDH1 knockdown viability, ATP luminescence, 48 h | Potency, µM (highest dose often 46.1 µM), for the others: at the top dose activity, negative = toxicity, hits mostly cytotoxic;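 also: 0% = DMSO wells and -100% = cell-free medium wells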
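After a 2 h attachment period, IDH1KD HT-1080 cells took pin-transferred compound for 48 h at 37 °C; ATP-based luminescence after 10 min room-temperature reagent incubation reported viability.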
MCF10A rereplic – A quantitative high throughput screen for small molecules that induce DNA re-replication in MCF 10a normal breast cells | actives 2.9% (n = 350,000) | AID 624296, 2012 | Potency, µM (doses to about 46.1 µM), for the others: at the top dose activity, positive = re-replication, hits mostly activators | MCF 10A DNA re-replication, Hoechst nuclear intensity, 48 h; also: % of control where 0% means no effect; nearly all actives have a fitted effect of over 50% in size
KB-V1 cytotox – qHTS assay for MDR1-selective chemotherapeutics: Primary screen using the drug-selected MDR subline cells KB-V1 | KB-V1 MDR cells viability, CellTiter-Glo, 72 h | Potency, µM (series often up to 46.1 µM), actives largely listed as cytotoxic | actives 3.4% (n = 400,000) | AID 1347076, 2019; also: % is scaled to controls: 0 for no effect and ±100 for the full control effect; nearly all actives have a fitted effect of over 60% in size
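Following 72 h at 37 degrees C with compound, KB-V1 cell viability was read by CellTiter-Glo luminescence, medium being phenol-red-free DMEM plus 10% FBS; concentration-response parameters came from normalized, curve-fitted qHTS data.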
SW480 rerep – A quantitative high throughput screen for small molecules that induce DNA re-replication in SW480 colon adenocarcinoma cells; SW480 DNA re-replication, Hoechst DNA content imaging, 48 h; Potency, µM (doses to about 46.1 µM), for the others: at the highest dose re-replication activation, hits mostly activators; actives 1.8% (n = 340,000); AID 624297, 2012; also: % of control where 0% means no effect; nearly all actives have a fitted effect of over 55% in size
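Image-based read-out: total Hoechst fluorescence of nuclei (405 nm excitation, 500-530 nm emission), with hits raising the fraction of high-intensity nuclei. SW480 colon cells incubated 48 hr with compounds at 37 C.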
HT1080NT lethal – qHTS for induction of synthetic lethality in tumor cells producing 2HG: qHTS for the HT-1080-NT fibrosarcoma cell line; HT-1080-NT fibrosarcoma viability, CellTiter-Glo ATP luminescence, 48 h; Potency, µM (series often up to 46.1 µM), for the others: top-dose activity, negative = less viability, actives largely listed as cytotoxic; actives 1.6% (n = 360,000); AID 686970, 2013;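 also: NT is the 2HG producing partner of a matched IDH1 knockdown line; 0% = DMSO-treated cells and -100% = media-only wells without cells; nearly all actives have a fitted effect of over 55% in size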
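Read-out is CellTiter-Glo luminescence after 10 minutes at room temperature, following 48 hours' compound treatment of HT-1080-NT cells (750 cells/well, RPMI, 5% FBS, 37 degrees C).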
* hit, by the source's call; i = inactive; u = inconclusive; x = not tested or not shown. Hits are enriched below; roughly 7.9% of the tested compounds scored in any of these assays. Calls follow the shape of the dose curve; as a rule, active = well fitted curve in the direction sought with a large enough effect; inconclusive = small, poorly fitted or top-dose-only effect, or another doubt; inactive = no such curve, though single readings can be large; an effect the other way counts as inactive or inconclusive. Potency is read from the fitted curve at half-maximal effect.

SMILES | KB-3-1 tox | HT1080 IDH1KD tx | MCF10A rereplic | KB-V1 cytotox | SW480 rerep | HT1080NT lethal
O=S(=O)(CCNCc1ccco1)NC1CCCCC1 | i | 0% | -1% | i | u | 4%
CCc1nc2ccccc2n1CC(=O)NC1CCS(=O)(=O)C1 (stereo not given) | i | 1% | -5% | i | -6% | 2%
O=S(=O)(Nc1ccccc1N1CCCC1)c1ccccc1C(F)(F)F | i | -4% | x | i | x | 1%
C=CCn1c(-c2cccn(Cc3ccc(Cl)cc3Cl)c2=O)n[nH]c1=S | u | u | 0% | 15µM* | 20% | u
Cc1ccc2c(c1)Oc1ccc(NC(=O)CCl)cc1C(=O)N2 | 5.8µM* | 2.9µM* | 5.8µM* | 9.2µM* | 2.3µM* | 3.7µM*
CN(C)CCCn1c(N)c(C#N)c2nc3ccccc3nc21 | i | -6% | 18µM* | i | 18µM* | -13%
O=C(C[C@H]1C[C@H]2c3cc(NS(=O)(=O)c4ccc(F)cc4)ccc3O[C@H]2[C@H](CO)O1)NCc1ccncc1 | i | 5% | x | i | x | -2%
CC(C)C(=O)Nc1nc2cc3c(cc2s1)OCO3 | i | 6% | -1% | i | -4% | 6%
O=C(NCc1cccc(C(F)(F)F)c1)c1cc(Cl)ccc1Cl | i | 1% | 1% | i | 10µM* | 8%
COc1ccc(-n2c(C)cc(C(=O)Cn3nc(C(=O)O)c4ccccc4c3=O)c2C)cc1 | i | -16% | 13% | 15µM* | 10% | -10%
Cc1ccc(NCc2ccc(O)c3ncccc23)cc1 | i | -25% | 5% | i | u | 1%
CN1CCN(c2cc3c(c4c2[nH]c2ccccc24)C(=O)CC(C)(C)C3)CC1 | u | -26% | 21µM* | i | u | -9%
CCOc1ccccc1NC(=O)CSc1nnc(N)s1 | i | x | x | i | x | x
Cn1c(=O)[nH]c(=O)c2c1nc(SCCO)n2CCCc1ccccc1 | i | -2% | u | u | -17% | -1%
Brc1ccc(CSc2nnc(-c3cnccn3)n2Cc2ccco2)cc1 | u | 0% | u | 9.2µM* | 8% | 5%
Cc1cc(Nc2ccccc2)n(-c2nc3ccccc3[nH]2)n1 | u | u | u | u | 14% | u
Cc1ccc(C(=O)C[n+]2ccc(Cc3ccccc3)cc2)cc1 | 4.6µM* | -26% | 11% | i | -2% | -16%
COc1ccccc1NC(=O)C1CCCN(c2cnccn2)C1 (stereo not given) | i | 4% | 13% | i | 3% | 0%
c1ccc2sc(NC3=NCN(C4CCCCCC4)CN3)nc2c1 | u | 3% | 2% | 21µM* | -12% | -1%
O=C(c1ccccc1)[C@@H]1[C@@H](C(=O)c2ccc(F)cc2)[C@@]2(C(=O)Nc3ccccc32)[C@H]2c3ccccc3C=CN12 | u | -14% | 12% | u | 6% | -1%
CC(C)CC(N)c1csc(NC(=O)Nc2ccccc2C(C)(C)C)n1 (stereo not given) | u | u | x | 23µM* | x | u
CC(C)=CCC/C(C)=C/CC/C(C)=C/CCC1(C)CCc2cc(O)ccc2O1 (stereo not given) | x | 15% | x | x | x | 5%
CN1C(=O)/C(=C/c2cccc([N+](=O)[O-])c2)C(=O)N1c1ccccc1 | u | -8% | u | i | u | 1%
O=C(C[N+]1(CC(O)c2ccccc2)CCCCC1)c1ccccc1 (stereo not given) | i | x | x | i | x | x
